Results published in the supplement of paper PMC4206461.

test system: Pseudomonas aeruginosa PA14 wild type; assay: respiration area under curve with compound as sole nitrogen source, 24 h (OmniLog AUC (arbitrary units)); higher = more respiration / better utilisation as nitrogen source, active = 2000 or more; conditions: plate: PM8
Description: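 Biolog Phenotype MicroArray plates PM6-PM8: each di/tripeptide is the sole nitrogen source (IF-0 medium with succinate/ferric citrate and dye mix A). Tetrazolium reduction was read in the OmniLog every 15 min for 24 h at 37°C and summarised as area under the respiration curve (arbitrary units). The paper counts values below 2000 as no respiration and above 8000 as solid respiration. Replicate datasets are averaged.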

SMILES	respiration area under curve
N[C@@H](Cc1ccc(O)cc1)C(=O)NCC(=O)NCC(=O)O	11300 (active)
